# Rows were chosen to be rich in hits. Some 10% of all compounds tested hit in one or more screens of this group.
# HPGD inh: HPGD (human) dehydrogenase inhibition. P15428. purified HPGD, NADH fluorescence kinetic, PGE2 substrate. Potency, µM, for inactives: top-dose activity change, negative = inhibition, actives largely listed as inhibitors. 4.3% of 150,000 active. AID 894; also: potency is read from the fitted curve at half-maximal effect
# Target sequence (P15428 whole entry, looked up): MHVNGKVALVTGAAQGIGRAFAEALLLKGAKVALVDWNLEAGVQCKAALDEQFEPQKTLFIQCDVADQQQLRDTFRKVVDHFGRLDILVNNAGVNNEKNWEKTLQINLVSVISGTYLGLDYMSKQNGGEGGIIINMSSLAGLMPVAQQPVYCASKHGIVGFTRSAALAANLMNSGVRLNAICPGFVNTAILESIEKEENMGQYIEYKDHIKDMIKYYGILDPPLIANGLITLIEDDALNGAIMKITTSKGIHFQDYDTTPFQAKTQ
#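 20 nM HPGD preincubated 15 min at room temperature with compound in 50 mM Tris-HCl pH 8, 0.01% Tween 20. Started with 1 mM NAD+ and 30 uM prostaglandin E2; NADH fluorescence (360/450 nm) read 5 times over 30-s intervals, last minus first.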
# ALDH1A1 block: blocks purified human ALDH1A1 activity | P00352 | Purified ALDH1A1, NADH fluorescence, propionaldehyde substrate | Potency, µM (top dose mostly 75.3 µM), for the others: at the top dose activity, negative = inhibition, actives largely listed as inhibitors | 7.3% of 220,000 active | AID 1030;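 also: potency is read from the fitted curve at half-maximal effect; plate controls were no enzyme wells and a reference inhibitor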
# Luc counter: counter-screen: inhibitors of Kinase-Glo firefly luciferase. Kinase-Glo luciferase, ATP luminescence, 8 min. Potency, µM (series often up to 38.3 µM), for inactives: at the top dose activity change, negative = inhibition, usual class: inhibitors. 0.28% of 200,000 active. AID 1379; active = well fitted inhibition curve with a large enough effect; inconclusive = small, poorly fitted or top-dose-only effect; also: potency is read from the fitted curve at half-maximal effect; nearly all actives have a fitted effect of over 60% in size
#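 Compound is pinned into ATP-containing buffer (10 uM ATP, imidazole pH 7.2, 7 mM MgCl2). Kinase-Glo luciferase reagent is then added. Light output is recorded following an 8-min room-temperature incubation.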
# IMPase inh: cell-permeable inhibitors of inositol monophosphatase (IMPase); inhibition (IP1 accumulation), % at 46.1 µM; 120,000 tested, under 10 active; CHO-M1 cells, IP1 accumulation, HTRF TR-FRET ratio; P97697; active = well fitted curve in the direction sought with a large enough effect in the signal ratio, not every such curve was filed as active; inconclusive = small, poorly fitted or top-dose-only effect, or a change in a side signal; inactive = no such curve, though single readings can be large or run the other way; the % refers to the signal ratio;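 also: cells stimulated with carbachol in lithium chloride buffer; plate controls were DMSO basal wells for no effect and reference inhibitor wells for full effect; higher means more IMPase inhibition seen as more IP1 and lower FRET ratio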
# Target sequence (P97697 whole entry, looked up): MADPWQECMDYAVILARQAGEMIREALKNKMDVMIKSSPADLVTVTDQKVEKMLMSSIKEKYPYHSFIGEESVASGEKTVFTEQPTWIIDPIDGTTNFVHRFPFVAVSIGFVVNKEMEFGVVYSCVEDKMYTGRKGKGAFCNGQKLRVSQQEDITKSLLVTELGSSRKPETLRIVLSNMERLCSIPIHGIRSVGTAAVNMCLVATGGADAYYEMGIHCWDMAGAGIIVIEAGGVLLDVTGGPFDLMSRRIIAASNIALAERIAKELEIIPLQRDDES
#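 CHO-M1, 2000 cells/well, cultured 16–30 h; cpd up to 46 uM; carbachol (50 uM solution, stimulation buffer w/ 50 mM LiCl, pH 7.4), 30 min 37C; IP-One TR-FRET, 10 min RT; Ex 320/Em 665, 620; Hill-fit AC50.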
# LMNA splice mod: modulators of lamin A splicing | AID 1487 | HeLa LMNA splicing GFP/RFP minigene ratio, 48 h | 0.01% of 200,000 active | Potency, µM (highest dose often 46.1 µM), for inactives: at the highest dose ratio change, negative = inhibition, usual class: inhibitors; active = well fitted inhibition curve with a large enough effect in the signal ratio, with a control signal flat, not every such curve was filed as active; inconclusive = small, poorly fitted or top-dose-only effect, or effect the other way, or a change in a side signal; the % refers to the signal ratio; also: potency is read from the fitted curve at half-maximal effect
#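 Read-out is the ratio of GFP to DsRed2 object intensity, acquired by 488 nm laser-scanning cytometry on HeLa lamin A-EGFP minigene reporter cells. Compound incubation 48 hrs at 37 °C in Opti-MEM with 2% FBS; DMSO 0.5% final.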
# PNC inhibitor: perinucleolar compartment assembly inhibition; PC3M PTB-GFP, PNC prevalence imaging, 16 h; stronger effect = lower value; activity change (PNC), negative = inhibition, % at 10 µM; 3.1% of 140,000 active; AID 2417;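 active = readout at or below -70, meaning at least 70% loss of cells showing the perinucleolar compartment, a nuclear body marking cancer cells; inconclusive = readout between -30 and a set limit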;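 also: plate controls were DMSO wells for no effect and camptothecin positive control wells for full effect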
#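 Compounds are pinned in duplicate onto adhered PC3M cells stably expressing GFP-tagged PTB and incubated 16 h at 37 C. Cells are then fixed, nuclei stained with Hoechst, and PNC-positive cells counted.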
# * marks the source's active call; other numbers are inactive results; ? = inconclusive; · = no result given; [ ] = dose if it differs, or a comment. Unless noted, calls follow the shape of the dose curve; as a rule, active = well fitted inhibition curve with a large enough effect (not every such curve was filed as active); inconclusive = small, poorly fitted or top-dose-only effect, or another doubt; inactive = no such curve, though single readings can be large or run the other way. Unless noted, % is scaled to controls: 0 for no effect and ±100 for the full control effect.
SMILES,HPGD inh,ALDH1A1 block,Luc counter,IMPase inh,LMNA splice mod,PNC inhibitor
CC1CCCCN1C(=O)CSc1nc2ccsc2c(=O)n1Cc1ccccn1 (stereo not given),-13%,16µM*,0%,6,0%,50
CCc1ccc(Oc2c(C(F)(F)F)oc3c(CN4CCN(C)CC4)c(O)ccc3c2=O)cc1,·,·,·,-5,·,·
CN(C)C(=O)c1ccc(-c2nc(NC3CCNCC3)c3ccccc3n2)cc1,·,-12%,·,·,-11%,·
COC(=O)CNC(=O)[C@@]1(C)C=C[C@@H](Cc2ccccc2)N1C(C)=O,10µM*,22µM*,-24%,·,·,·
CCOC(=O)c1c(NC(=S)NCCc2ccccc2)sc2c1CC(C(C)C)OC2 (stereo not given),-9%,25µM*,2%,3,?,?
O=C1CN(C(=O)COC(=O)c2ccc(N3CCCCCC3)c([N+](=O)[O-])c2)c2ccccc2N1,·,7.9µM*,·,10,-10%,13
CCCC1CC(=O)OC1(C)C(=O)CSc1n[nH]c(-c2ccccc2)n1 (stereo not given),-19%,13µM*,0%,13,-2%,36
CC(NS(=O)(=O)c1ccc(Br)cc1)C(=O)NCc1ccco1 (stereo not given),·,?,-5%,·,-39%[46 µM],·
CCOc1ccc(-c2nn(CC(=O)NC3CCCC3)c3c2cnc2ccc(F)cc23)cc1,·,·,·,·,-4%[46 µM],·
COc1ccccc1CNC(=O)C(C)NS(=O)(=O)c1ccc(Br)cc1 (stereo not given),-5%,28µM*,4%,-2,-8%,11
CCOC(=O)c1ccc(N2C(=O)CC(Sc3nnc(C)s3)C2=O)cc1 (stereo not given),28µM*,1µM*,-3%,-3,8%,-25
CCc1c(C)n([O-])c2c([n+]1=O)CCC2,0%,-4%,4%,1,5%,-81*
Cc1c(C(=O)OC2CCCCC2)[nH]c2c1C(=O)CC(c1ccc(C(C)(C)C)cc1)C2 (stereo not given),·,·,·,3,·,·
O=S(=O)(/N=C(\Sc1ccc(Cl)cc1)c1ccccc1)c1ccccc1,20µM*,-19%,-8%,8,16%,25
Cc1ccc(CNC(=O)Cn2c(=O)cc(C(F)(F)F)c3c(C)nn(C)c32)cc1,·,·,·,·,4%[46 µM],·
CC(C)Cn1c(Cc2ccccc2)n[nH]c1=S,-24%,16µM*,0%,4,5%,0
CC1=NN(c2ccccc2)C(=O)/C1=C/C=C/c1ccc(N(C)C)cc1,·,-6%,13µM*,·,?,·
O=C(CSc1ncnc2c1cnn2Cc1ccccc1)Nc1ccc2c(c1)OCCO2,0%,13µM*,1%,-1,-19%,?
Cc1cc(C(=O)Nc2ccccc2C(=O)O)ccc1NC(=O)COc1cccc([N+](=O)[O-])c1,·,?,1%,·,?,·
CC(C)(C)C(=O)Nc1cc(C(F)(F)F)ccc1N1CCOCC1,-8%,-1%,0%,2,-6%,-19
CCCCC(=O)Nc1cccc(NC(=S)NC(=O)COc2ccccc2Cl)c1,-17%,-1%,-1%,·,?,91
CN1C(=O)OC2(C)CCc3ccccc3C12C (stereo not given),·,32µM*,·,-3,-1%,?
COc1ccccc1CNC(=O)CCn1cnc2ccccc2c1=O,·,·,·,·,-2%[46 µM],·
Cc1ccc(S(=O)(=O)C(C#N)c2nc3ccccc3nc2N2CC(C)OC(C)C2)cc1C (stereo not given),2%,-12%,-1%,0,7%,-139*
Cc1nc2cnc(Nc3ccccc3)nc2n(CCc2ccccc2)c1=O,·,1%,·,·,22%,·
SMILES,HPGD inh,ALDH1A1 block,Luc counter,IMPase inh,LMNA splice mod,PNC inhibitor
COc1ccc(NC(=O)CSC2=Nc3ccccc3C3=NC(Cc4ccccc4)C(=O)N23)cc1 (stereo not given),·,·,·,·,11%[46 µM],·
O=S(=O)(NCCc1ccccc1)c1ccc(N2CCCCS2(=O)=O)cc1,·,·,·,·,0%[46 µM],·
CCN1C(=O)c2cccc3c(NC(=O)c4ccc(S(=O)(=O)N5CCOCC5)cc4)ccc1c23,-13%,2µM*,0%,12,?,?
O=C(Nc1nc(-c2cccs2)cs1)c1cccc(S(=O)(=O)N2CCCCC2)c1,-14%,1%,-3%,8,?,-27
COc1ccc(C(=O)N2CCC3(CCN(C)CC3)CC2)cc1,-1%,9%,-1%,·,·,·
CC1Cc2nc(SCC(=O)NC3CCCCC3)n(C)c(=O)c2S1 (stereo not given),40µM*,-102%,-4%,1,20%,-28
COc1cc(C(=O)Nc2ccc(OCc3cc(=O)n4cccc(C)c4n3)cc2)cc(OC)c1OC,·,·,·,·,9%[46 µM],·
FC(F)(F)c1cnc(Oc2ccc(-c3nnco3)cc2)c(Cl)c1,11µM*,-3%,12%,8,?,-30
C/C(CC(=O)Nc1ccc(OCc2ccccc2)cc1)=N\NC(=O)C(=O)Nc1ccc(C)c(Cl)c1,-13%,14µM*,-6%,-9,14%,1
Cc1nn(CC(=O)N2c3ccccc3NC(=O)C2(C)C)c(C)c1[N+](=O)[O-],·,0%,3%,·,5%[46 µM],·
O=C(O)c1c(-c2ccccc2)oc2ccc(OCc3ccc(Cl)c(Cl)c3)cc12,·,·,·,-15,·,·
O=C(c1ccc(=O)oc1)N1CCCc2ccccc21,?,10µM*,-9%,-19,11%,-11
COc1cccc(CC(=O)N2CCc3nc(-c4ccc(OC)cc4C)c4c(c3C2)CO[C@@H](c2ccccc2)C4)c1,-11%,4µM*,-4%[7.66 µM],·,?,·
CCc1ccc(NC(=S)Nc2cc(C(=O)O)ccc2N2CC3CC(C2)c2cccc(=O)n2C3)cc1 (stereo not given),·,18µM*,1%,·,8%[9.22 µM],·
Cc1ccc(N2CSC3=C(C#N)C(c4cccs4)CC(=O)N3C2)cc1 (stereo not given),7.9µM*,8.9µM*,1%,-10,-1%,?
COc1cc(C(=O)NC(=S)N(C)Cc2ccccc2)cc(OC)c1OC,·,?,-1%,·,·,·
Cc1cc(C)c(/C=C/c2onc(C)c2S(=O)(=O)N2CCC(C(=O)NCc3ccco3)CC2)c(C)c1,·,·,·,·,-2%[46 µM],·
COC(=O)c1sc(N)c(C(=O)OC)c1COC(=O)c1c(C)noc1C,18µM*,-11%,8%,2,?,-21
CN(C)c1ccc(CNc2nc(-c3ccco3)nn2S(=O)(=O)c2ccc3ccccc3c2)cc1,·,·,·,·,-16%[46 µM],·
Cc1cc2cc(CN(C(=O)C3CC3)C3CCCC3)c3nnnn3c2cc1C,-18%,0.2µM*,-1%,8,-5%,?
COc1ccc(NC(=O)Cn2c(SCc3ccc(C)cc3)nc3cccnc32)cc1OC,·,·,·,·,-7%[46 µM],·
O=C(NC(=S)Nc1nc(-c2ccccc2)cs1)c1ccco1,·,14µM*,2%,·,?,·
CNc1nc(-c2ccc(OC)cc2)c(-c2ccc(OC)cc2)s1,·,?,4%,·,-10%[46 µM],·
CCOc1cc(S(=O)(=O)N2CCN(CC)CC2)ccc1Cl,-8%,-2%,-1%,7,2%,22
O=C1CCCN1CCC1CCN(C2CC(=O)N(c3ccc(F)cc3)C2=O)CC1 (stereo not given),-6%,13µM*,-2%,12,3%,-112*
N#CC1=C(N)OC2=C(C(=O)CC(c3ccco3)C2)C1c1ccc(OCc2c(F)cccc2Cl)cc1 (stereo not given),-22%,8.9µM*,-3%,6,14%,76

# Screening results (PubChem BioAssay)
